Assay results taken from PubChem BioAssay AID1159580 (chemical genetic matrix, 2015).
Out of some 5,500 compounds screened, about 2,000 (36%) were called active. Inconclusive results (about 18%) are left out. Rule as the data show it: active = normalized growth mostly below about 0.91 (no sharp cut-off); inconclusive = no clear call, values can overlap the other calls; inactive = mostly above about 0.92. The list shows a part of the results.

Test: chemical genetic growth profiling, strain panel (AID 1159580);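 also: tested at 20 µM; growth read once vehicle control cultures reached saturation at 30 °C; 1 = growth at the plate median or of vehicle wells; lower values mean less growth of the strain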
Conditions: growth OD

Measured: normalized growth

O=C(/C=C/c1ccc(O)c(O)c1)O[C@@H]1C[C@](O)(C(=O)O)C[C@@H](O)[C@H]1O
inactive: S. cerevisiae deletion strains, locus YKL009W, strain mrt4, stronger effect = lower value 1.04 | S. cerevisiae deletion strains, locus YKL068W, stronger effect = lower value 1.01 | S. cerevisiae deletion strains, locus YKL085W, strain MDH1 (second series), stronger effect = lower value 1 | S. cerevisiae deletion strains, locus YKL085W, strain MDH1, stronger effect = lower value 1 | S. cerevisiae deletion strains, locus YKL160W, strain elf1, stronger effect = lower value 1.03 | S. cerevisiae deletion strains, locus YKR001C, strain vps1, stronger effect = lower value 1.03 | S. cerevisiae deletion strains, locus YKR026C, strain gcn3, stronger effect = lower value 0.973 | S. cerevisiae deletion strains, locus YKR091W, strain srl3, stronger effect = lower value 0.992 | S. cerevisiae deletion strains, locus YLL001W, strain dnm1, stronger effect = lower value 0.99 | S. cerevisiae deletion strains, locus YLL026W, stronger effect = lower value 0.985 | S. cerevisiae deletion strains, locus YLL041C, strain sdh2, stronger effect = lower value 0.974 | S. cerevisiae deletion strains, locus YLR027C, strain aat2, stronger effect = lower value 0.999 | S. cerevisiae deletion strains, locus YLR039C, strain RIC1, stronger effect = lower value 1.05 | S. cerevisiae deletion strains, locus YLR058C, strain SHM2, stronger effect = lower value 1.01 | S. cerevisiae deletion strains, locus YLR102C, strain apc9, stronger effect = lower value 1.01 | S. cerevisiae deletion strains, locus YLR113W, strain HOG1, stronger effect = lower value 1 | S. cerevisiae deletion strains, locus YLR221C, strain rsa3, stronger effect = lower value 0.972 | S. cerevisiae deletion strains, locus YLR258W, strain gsy2, stronger effect = lower value 0.985 | S. cerevisiae deletion strains, locus YLR262C, strain YPT6 (second series), stronger effect = lower value 0.996 | S. cerevisiae deletion strains, locus YLR262C, strain YPT6, stronger effect = lower value 1.11 | S. cerevisiae deletion strains, locus YLR268W, strain sec22, stronger effect = lower value 1.05 | S. cerevisiae deletion strains, locus YLR320W, strain mms22, stronger effect = lower value 0.969 | S. cerevisiae deletion strains, locus YLR330W, strain CHS5, stronger effect = lower value 1.01 | S. cerevisiae deletion strains, locus YLR342W, strain FKS1 (second series), stronger effect = lower value 0.998 | S. cerevisiae deletion strains, locus YLR342W, strain FKS1, stronger effect = lower value 0.988 | S. cerevisiae deletion strains, locus YLR357W, strain rsc2, stronger effect = lower value 1 | S. cerevisiae deletion strains, locus YLR370C, strain arc18, stronger effect = lower value 0.986 | S. cerevisiae deletion strains, locus YLR371W, strain rom2, stronger effect = lower value 1.01 | S. cerevisiae deletion strains, locus YLR384C, strain iki3, stronger effect = lower value 0.96 | S. cerevisiae deletion strains, locus YLR418C, strain cdc73, stronger effect = lower value 0.992 | S. cerevisiae deletion strains, locus YML016C, strain PPZ1, stronger effect = lower value 1 | S. cerevisiae deletion strains, locus YML032C, strain rad52, stronger effect = lower value 0.999 | S. cerevisiae deletion strains, locus YML120C, strain ndi1, stronger effect = lower value 0.993 | S. cerevisiae deletion strains, locus YML124C, strain tub3, stronger effect = lower value 1.01 | S. cerevisiae deletion strains, locus YMR058W, strain fet3, stronger effect = lower value 0.978 | S. cerevisiae deletion strains, locus YMR078C, strain ctf18, stronger effect = lower value 1.02 | S. cerevisiae deletion strains, locus YMR125W, strain sto1, stronger effect = lower value 0.99 | S. cerevisiae deletion strains, locus YMR129W, stronger effect = lower value 0.991 | S. cerevisiae deletion strains, locus YMR205C, strain PFK2, stronger effect = lower value 1.03 | S. cerevisiae deletion strains, locus YMR223W, strain ubp8, stronger effect = lower value 1 | S. cerevisiae deletion strains, locus YMR231W, strain pep5, stronger effect = lower value 0.971 | S. cerevisiae deletion strains, locus YMR263W, strain SAP30, stronger effect = lower value 1.01 | S. cerevisiae deletion strains, locus YMR307W, strain GAS1, stronger effect = lower value 0.959 | S. cerevisiae deletion strains, locus YNL067W, strain RPL9B, stronger effect = lower value 1.04 | S. cerevisiae deletion strains, locus YNL071W, strain lat1, stronger effect = lower value 0.987 | S. cerevisiae deletion strains, locus YNL128W, strain TEP1, stronger effect = lower value 1.04 | S. cerevisiae deletion strains, locus YNL153C, strain GIM3, stronger effect = lower value 1.02 | S. cerevisiae deletion strains, locus YNL183C, strain NPR1, stronger effect = lower value 0.957 | S. cerevisiae deletion strains, locus YNL209W, strain ssb2, stronger effect = lower value 0.991 | S. cerevisiae deletion strains, locus YNL233W, strain BNI4, stronger effect = lower value 1.02 | S. cerevisiae deletion strains, locus YNL248C, strain rpa49, stronger effect = lower value 0.982 | S. cerevisiae deletion strains, locus YNL250W, strain rad50, stronger effect = lower value 1.03 | S. cerevisiae deletion strains, locus YNL271C, strain bni1, stronger effect = lower value 1.01 | S. cerevisiae deletion strains, locus YNL298W, strain CLA4, stronger effect = lower value 1.02 | S. cerevisiae deletion strains, locus YNL307C, strain MCK1, stronger effect = lower value 1.02 | S. cerevisiae deletion strains, locus YNL322C, strain KRE1 (second series), stronger effect = lower value 0.976 | S. cerevisiae deletion strains, locus YNL322C, strain KRE1, stronger effect = lower value 1 | S. cerevisiae deletion strains, locus YNR049C, strain mso1, stronger effect = lower value 0.973 | S. cerevisiae deletion strains, locus YNR052C, strain pop2, stronger effect = lower value 1.01 | S. cerevisiae deletion strains, locus YOL006C, strain TOP1, stronger effect = lower value 1.15 | S. cerevisiae deletion strains, locus YOL012C, strain htz1 0.974 | S. cerevisiae deletion strains, locus YOL147C, strain pex11, stronger effect = lower value 1.02 | S. cerevisiae deletion strains, locus YOR001W, strain rrp6, stronger effect = lower value 0.925 | S. cerevisiae deletion strains, locus YOR061W, strain CKA2, stronger effect = lower value 1.01 | S. cerevisiae deletion strains, locus YOR069W, strain VPS5, stronger effect = lower value 1.01 | S. cerevisiae deletion strains, locus YOR070C, strain gyp1, stronger effect = lower value 0.985 | S. cerevisiae deletion strains, locus YOR080W, strain dia2, stronger effect = lower value 0.983 | S. cerevisiae deletion strains, locus YOR083W, strain WHI5, stronger effect = lower value 1.04 | S. cerevisiae deletion strains, locus YOR106W, strain vam3, stronger effect = lower value 1 | S. cerevisiae deletion strains, locus YOR136W, strain idh2, stronger effect = lower value 1.03 | S. cerevisiae deletion strains, locus YOR144C, strain elg1, stronger effect = lower value 1.01 | S. cerevisiae deletion strains, locus YOR184W, strain ser1, stronger effect = lower value 1 | S. cerevisiae deletion strains, locus YOR231W, strain MKK1, stronger effect = lower value 1.02 | S. cerevisiae deletion strains, locus YOR265W, strain rbl2, stronger effect = lower value 0.999 | S. cerevisiae deletion strains, locus YOR270C, strain vph1, stronger effect = lower value 0.924 | S. cerevisiae deletion strains, locus YOR290C, strain snf2, stronger effect = lower value 1.01 | S. cerevisiae deletion strains, locus YOR316C, strain cot1, stronger effect = lower value 1.02 | S. cerevisiae deletion strains, locus YPL051W, strain arl3, stronger effect = lower value 0.999 | S. cerevisiae deletion strains, locus YPL055C, strain LGE1, stronger effect = lower value 1.03 | S. cerevisiae deletion strains, locus YPL078C, strain atp4, stronger effect = lower value 1.02 | S. cerevisiae deletion strains, locus YPL106C, strain sse1, stronger effect = lower value 0.995 | S. cerevisiae deletion strains, locus YPL240C, strain hsp82, stronger effect = lower value 0.969 | S. cerevisiae deletion strains, locus YPL256C, strain CLN2, stronger effect = lower value 1.01 | S. cerevisiae deletion strains, locus YPR119W, strain clb2, stronger effect = lower value 1.01 | S. cerevisiae deletion strains, locus YPR141C, strain kar3, stronger effect = lower value 1.01 | S. cerevisiae deletion strains, locus YPR163C, strain tif3, stronger effect = lower value 1.03 | S. cerevisiae deletion strains, locus YPR167C, strain met16, stronger effect = lower value 1.01 | S. cerevisiae deletion strains, strain wtn01, stronger effect = lower value 1.05 | S. cerevisiae strains, strain wild type, stronger effect = lower value 1.01
